# Measured values: PubChem BioAssay
# How the values were obtained:
# [1] = target: Tumor necrosis factor receptor superfamily member 10B (Homo sapiens) (UniProt O14763); assay: caspase-8 TRAIL sensitization, hit retest, confirmation, cell-based, NB7+caspase-8, with/without TRAIL, luminescence panel (AID 651596); settings: NB7 neuroblastoma + caspase-8, TRAIL sensitization, luminescence viability, with TRAIL, mean of runs, at 10 µM, stronger effect = higher value
# [2] = as above; settings: NB7 neuroblastoma + caspase-8, without TRAIL, luminescence viability, without TRAIL, mean of runs, at 10 µM
# Chain of Tumor necrosis factor receptor superfamily member 10B (Homo sapiens) (O14763 whole entry, looked up): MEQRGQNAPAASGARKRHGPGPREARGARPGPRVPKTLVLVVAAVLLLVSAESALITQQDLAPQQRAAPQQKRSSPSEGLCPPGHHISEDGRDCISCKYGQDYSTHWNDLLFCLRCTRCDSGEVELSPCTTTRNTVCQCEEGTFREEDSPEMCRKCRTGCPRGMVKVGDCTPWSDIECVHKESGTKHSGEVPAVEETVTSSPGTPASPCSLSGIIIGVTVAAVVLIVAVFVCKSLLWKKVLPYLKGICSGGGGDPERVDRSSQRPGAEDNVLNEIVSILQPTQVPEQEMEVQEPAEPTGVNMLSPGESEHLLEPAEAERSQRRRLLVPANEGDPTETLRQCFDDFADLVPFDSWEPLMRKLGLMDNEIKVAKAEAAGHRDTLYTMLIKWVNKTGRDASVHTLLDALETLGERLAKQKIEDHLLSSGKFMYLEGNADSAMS
SMILES,activity [1] [%],activity [2] [%]
COc1ccc(NC(=O)c2cc([N+](=O)[O-])ccc2O)cc1,89.8,88.2
NC(CCc1ccccc1)c1csc(NC(=O)Nc2ccccc2Oc2ccccc2)n1 (centres undefined),79,93
O=C(Nc1ccc(N2CCCCC2)cc1)c1ccccc1,69.6,58.5
Nc1nc(CCl)nc(Nc2ccc3ccccc3c2)n1,99.1,97.8
c1ccc(COc2ncnc3c2ncn3CCCNCC(c2ccccc2)c2ccccc2)cc1,18.2,41.5
O=C(Nc1ccccc1)Nc1ccc(C(=O)N2CCCC2)cc1,65.6,71.5
C=C(C)CSc1nnc2n(C)c(=O)c3c4c(sc3n12)CCC4,61.6,63.9
Cc1cc(C)c2c(=N)c3ccccc3n(CCCCCCCCn3c4ccccc4c(=N)c4c(C)cc(C)nc43)c2n1,78.3,98.7
CC(C)N1CCc2c(sc(NC(=O)c3ccc([N+](=O)[O-])o3)c2C(N)=O)C1,-2.23,93.5
Cc1nc2ccc(-c3nc4cc(N)ccc4o3)cc2[nH]1,59.7,57.4
Cc1ccc2nc(NC(=S)NC(=O)c3cccs3)sc2c1,82.5,74.8
Oc1ccc(-c2cn3ccccc3n2)cc1,45.3,45.5
Cc1ccc(Cn2ncc(Cl)c(Cl)c2=O)cc1,97.2,99.3
CSc1ccc(/C=C/C(=O)NC(=O)c2ccccc2O)cc1,82.5,84.7
CC(C)CC(=O)Nc1ccc(-c2cn3ccsc3n2)cc1,85.2,88.2
N/C(=N\OC(=O)c1ccc2ccccc2c1)c1ccccc1Cl,99.4,99.2
Oc1ccc(-c2cnc(-c3ccc(O)cc3)nc2)cc1,88.2,93.3
